Here are results for 40 compounds from PubChem BioAssay (NCI).

Compounds without any hit were thinned out: in the full panel of roughly 83,000, 20% have a hit.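 Compound tested at a single concentration for 48 hours in 96-well plates; a percent growth value below 10 was scored as active.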 The source made the active and inactive calls.

In one assay the test system is U251 CNS. In words: NCI-60 one-dose screen, 48 h (100 = growth as untreated, 0 = no growth, -100 = all killed). The note with it: 10 µM.
`O=C(Nc1cccc2c1CCCC2)c1cc2ccccc2cc1O`: the growth was 33.8% (inactive).

Turning to `O=C1/C=C/[C@@H](O)[C@@H]2C[C@@H](O)C[C@H]2/C=C/CCC[C@H](CCc2ccc(NC(=S)Nc3ccc4c(c3)C(=O)OC43c4ccc(O)cc4Oc4cc(O)ccc43)cc2)O1`, the growth is 20% (inactive).

Consider `COc1cc(/C=C/c2cc(/C=C/c3ccc(O)c(OC)c3)nc(N)n2)ccc1O`, for which the growth was 2.97% (active).

For the compound `CC(=O)Oc1cc(OC(C)=O)c2ccccc2c1OC(C)=O`, the growth was 94% (inactive).

`CCOc1ccccc1/C=N\N=C\c1ccccc1O`: the growth is 104% (inactive).

Another assay has as its system PC-3 prostate. Described as above. The note with it: 10 µM.
On to `COc1ccc(/C=C2\CCCC3=C2NC(N)=NC3c2ccc(OC)cc2)cc1` (stereo not given), for which the growth was 86.7% (inactive).

Regarding `CN(C)CCCOc1cccc(NC2=C(Cl)C(=O)C(Nc3cccc(OCCCN(C)C)c3)=C(Cl)C2=O)c1`, the growth was 0.365% (active).

On to `N#CC1=C(N)Oc2cc(N)ccc2C1c1cccnc1` (stereo not given), for which the growth was 88.7% (inactive).

On to `COc1cc(/C=C/c2cc(/C=C/c3ccc(O)c(OC)c3)n(C(=O)Nc3ccc(C)cc3)n2)ccc1O`, for which the growth is 8.08% (active).

Take `Cc1ccc(-n2nnnc2N)c(C)c1`: the growth was 105% (inactive).

Regarding `CCCCN(CCCC)C(=O)[C@H](CC)[C@@H]1CC[C@@H](C)[C@@H]([C@H](C)[C@@H](O)[C@@H](C)C(=O)[C@H](CC)C2O[C@]3(C=C[C@@H](O)[C@]4(CC[C@@](C)([C@H]5CC[C@](O)(CC)[C@H](C)O5)O4)O3)[C@H](C)C[C@@H]2C)O1` (stereo not given in full), the growth is 4.26% (active).

As for `COc1ccc2c(c1)C(=O)/C(=C/c1ccc([N+](=O)[O-])o1)O2`, the growth is 58.9% (inactive).

For `Cc1ccc(S(=O)(=O)N(C)CCCCCC(=O)O)cc1`, the growth is 98.2% (inactive).

For `NC1=NC(c2ccc(Cl)cc2)C2=C(N1)/C(=C/c1ccc(Cl)cc1)CCC2` (stereo not given), the growth is 79.5% (inactive).

Regarding `S=C(NCc1ccccc1)NCc1ccccc1`, the growth is 84.3% (inactive).

With `COc1cc2cc(Oc3ccc(NC(=O)c4ccccc4)cc3)c(C)nc2cc1OC`, the growth was 75.4% (inactive).

As for `Cc1c(Cl)cccc1NC(=O)CN1CCOCC1`, the growth was 102% (inactive).

Turning to `C=CCN(CC=C)C(=O)[C@H](CC)[C@@H]1CC[C@@H](C)[C@@H]([C@H](C)[C@@H](O)[C@@H](C)C(=O)[C@H](CC)C2O[C@]3(C=CC(=O)[C@]4(CC[C@@](C)([C@H]5CC[C@](O)(CC)[C@H](C)O5)O4)O3)[C@H](C)C[C@@H]2C)O1` (stereo not given in full), the growth was 14.7% (inactive).

In the case of `CCN1CCN(CCC(=O)Nc2cccc(-n3cc(-c4ccncc4)c(-c4ccc(Cl)c(OC)c4)n3)c2)CC1`, the growth is 16.5% (inactive).

With `Nc1ccn(Cc2nnc(CCC(=O)c3nc4ccccc4[nH]3)o2)c(=O)n1`, the growth was 77% (inactive).

With `Cc1ccc2nc(Cl)c(-c3nc4ccccc4o3)cc2c1`, the growth was 79.8% (inactive).

`C/C=C/CSC(C)(C)C(=O)NC`: the growth is 92.8% (inactive).

In the case of `COc1cc2c(Nc3ccc(S(N)(=O)=O)cc3)ncnc2c(OC)c1OC`, the growth is 84.7% (inactive).

Consider `CC(=O)OC1C=CC(OC(C)=O)O1` (stereo not given), for which the growth was 92.7% (inactive).

As to `CC(=O)C1N=NCC1c1ccccc1` (stereo not given), the growth was 95.5% (inactive).

`O=C(CN(C1CCCCC1)C1CCCCC1)Nc1ccc(S(=O)(=O)c2ccc(NC(=O)CN(C3CCCCC3)C3CCCCC3)cc2)cc1`: the growth was -80% (active).

Regarding `Cc1c[nH]c(=O)n(Cc2nnc(CCC(=O)c3nc4ccccc4[nH]3)o2)c1=O`, the growth is 19.3% (inactive).

On to `O=C(CCn1cnc2c(cc(-c3ccccc3)n2-c2ccccc2)c1=O)Nc1ccc(F)cc1`, for which the growth is 68.6% (inactive).

In the case of `CN(C)CCOc1cccc(NC2=C(Cl)C(=O)C(Nc3cccc(OCCN(C)C)c3)=C(Cl)C2=O)c1`, the growth is 5.48% (active).

In the case of `CN1CCN(CCC(=O)Nc2cccc(-n3cc(-c4ccncc4)c(-c4ccc(Cl)c(O)c4)n3)c2)CC1`, the growth was 29.3% (inactive).

As to `CC(=O)Nc1ccc(CC[C@H]2CCC/C=C/[C@@H]3C[C@H](O)C[C@H]3[C@H](O)/C=C/C(=O)O2)cc1`, the growth was 18.9% (inactive).

Take `CN(C)CCN(Cc1ccccc1)c1ccc2ccccc2n1`: the growth was 81.4% (inactive).

With `C/C(=N\O)c1ccc(NC(=O)CSc2nnc(-c3ccccc3)n2-c2ccccc2)cc1`, the growth is 73.7% (inactive).

For the compound `CCC(CC)n1c(C)cc(=O)n1C(CC)CC`, the growth is 104% (inactive).

Consider `CC[C@@H](C(=O)[C@H](C)[C@H](O)[C@@H](C)[C@H]1O[C@H]([C@@H](CC)C(=O)O)CC[C@H]1C)C1O[C@]2(C=C[C@@H](O)[C@]3(CC[C@@](C)([C@H]4CC[C@](O)(CC)[C@H](C)O4)O3)O2)[C@H](C)C[C@@H]1C` (stereo not given in full), for which the growth was 27.5% (inactive).

As for `O=C(O)c1cc([N+](=O)[O-])ccc1Oc1ccccc1`, the growth was 89.2% (inactive).

On to `O=[N+]([O-])c1cccc(/C=N/NC(=S)NC23CC4CC(CC(C4)C2)C3)c1`, for which the growth is 75.9% (inactive).

For `COc1cc(C(=O)n2nc(-c3cc(OC)c(OC)c(OC)c3)nc2N)cc(OC)c1OC`, the growth is 95.7% (inactive).

Regarding `COc1ccc(-c2n[nH]nc2-c2cc(OC)c(OC)c(OC)c2)cc1`, the growth is 23.4% (inactive).

Consider `C=CCN(CC=C)C(=O)[C@H](CC)[C@@H]1CC[C@@H](C)[C@@H]([C@H](C)[C@@H](O)[C@@H](C)C(=O)[C@H](CC)C2O[C@]3(C=C[C@@H](O)[C@]4(CC[C@@](C)([C@H]5CC[C@](O)(CC)[C@H](C)O5)O4)O3)[C@H](C)C[C@@H]2C)O1` (stereo not given in full), for which the growth is 2.56% (active).

In the case of `O=C(Nc1cccc2c1CCCC2)c1cc2ccccc2cc1O`, the growth is 12.8% (inactive).

Regarding `O=C1/C=C/[C@@H](O)[C@@H]2C[C@@H](O)C[C@H]2/C=C/CCC[C@H](CCc2ccc(NC(=S)Nc3ccc4c(c3)C(=O)OC43c4ccc(O)cc4Oc4cc(O)ccc43)cc2)O1`, the growth is 23.3% (inactive).

As to `COc1cc(/C=C/c2cc(/C=C/c3ccc(O)c(OC)c3)nc(N)n2)ccc1O`, the growth is 13% (inactive).

On to `CC(=O)Oc1cc(OC(C)=O)c2ccccc2c1OC(C)=O`, for which the growth was 62.6% (inactive).

Consider `CCOc1ccccc1/C=N\N=C\c1ccccc1O`, for which the growth was 95.8% (inactive).
